Several values for one entry are separate records, joined by “and”; a condition that tells them apart may be missing. Identical values can stand only once. Records with an inconclusive call do not appear. Some compounds were tested as several samples or in several runs, with calls that do not always agree. Activity calls are given as the source filed them. Unless noted, calls follow the shape of the dose curve; as a rule, active = well fitted curve in the direction sought with a large enough effect in the repeat runs; inconclusive = weak or mixed curves; inactive = no such curve, though single readings can be large; an effect the other way counts as inactive or inconclusive.

Assay [1] in a line: qHTS assay for small molecule agonists of the p53 signaling pathway - cell viability (AID 651633; calls by dose curve;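 also: p53RE-bla HCT reporter cells with a stable beta-lactamase p53 reporter; series mostly up to about 83 µM; nearly all actives have a fitted effect of over 30% in size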). In outline:
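Viability counter-read: CellTiter-Glo luminescence (30 min, room temperature) in the same p53RE-bla plates. These plates had been exposed to compounds for 16 h at 37 C.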
(In general: Quantitative high-throughput screening tests each substance at several concentrations.)

Assay [2] in a line: qHTS assay to test for compound auto fluorescence at 460 nm (blue) in HEK293 cells (AID 720678). In a few lines: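 Blue read-out at excitation 405 nm and emission 460 nm follows overnight compound exposure of HEK293 cells at 37C in 5% CO2. Activity is given as auto fluorescence equivalency to triamterene.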
A short description of assay [3]: qHTS assay to test for compound auto fluorescence at 590 nm (red) in HEK293 cells (AID 720679). In outline: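 Red channel, Ex/Em 540/590nm; signal expressed as equivalency to Rose Bengal sodium. HEK293, 2,000 cells/well, 10% dialyzed FBS; 23 nL compound pinned after 4-5 hr attachment; overnight 37C/5% CO2 before reading.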
Assay [4] can be described thus: qHTS assay to test for compound auto fluorescence at 460 nm (blue) in HepG2 cells (AID 720687). In a few lines: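 Blue-channel autofluorescence (Ex/Em 405/460 nm, triamterene-equivalent) was measured after 1 hr compound exposure at 37 C, 5% CO2. Cells were HepG2, plated overnight at 37 C in MEM plus 10% FBS.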
Assay [5] addresses Glucocorticoid receptor (Homo sapiens) (UniProt P04150). Briefly: qHTS assay to identify small molecule agonists of the glucocorticoid receptor (GR) signaling pathway (AID 720691; active = well fitted activation curve with a large enough effect in the signal ratio in the repeat runs, not every such curve was filed as active; the % refers to the signal ratio). In outline: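 Fluorescence intensity from LiveBLAzer B/G FRET substrate (2 h, room temperature) reports beta-lactamase expression driven by the glucocorticoid response element in GR-bla HeLa cells after 18 h compound exposure at 37 C.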

For assay [6] the target is unchanged. Description: qHTS assay to identify small molecule antagonists of the glucocorticoid receptor (GR) signaling pathway (AID 720692; active = well fitted inhibition curve with a large enough effect in the signal ratio in the repeat runs, not every such curve was filed as active; the % refers to the signal ratio). In outline: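 HeLa GR-bla cells; cmpd + dex 5 nM final, 18 h 37 C; LiveBLAzer B/G FRET substrate 2 h RT; fluorescence intensity read. Antagonist mode, qHTS.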
The nature of assay [7]: qHTS assay to identify small molecule antagonists of the glucocorticoid receptor (GR) signaling pathway - cell viability counter screen (AID 720693). Also: nearly all actives have a fitted effect of over 55% in size.
Assay [8] is described as follows: qHTS assay for identifying genotoxic compounds that show differential cytotoxicity against isogenic chicken DT40 cell lines with known DNA damage response pathways - wild type cell line (AID 743012). Also: nearly all actives have a fitted effect of over 60% in size. Also: potency is read from the fitted curve at half-maximal effect. In a few lines:
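Wild type DT40, 300 cells/well, ~0.5 h settle at 37 C/5% CO2; compounds in DMSO added by pintool; 40 h at 37 C/5% CO2; CellTiter-Glo, 30 min RT; luminescence.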

Assay [9] is described as follows: qHTS assay for identifying genotoxic compounds that show differential cytotoxicity against isogenic chicken DT40 cell lines with known DNA damage response pathways - Rev3 mutant cell line (AID 743014). Also: nearly all actives have a fitted effect of over 55% in size. Also: potency is read from the fitted curve at half-maximal effect.
Assay [10] is described as follows: qHTS assay for identifying genotoxic compounds that show differential cytotoxicity against isogenic chicken DT40 cell lines with known DNA damage response pathways - Rad54/Ku70 mutant cell line (AID 743015). Also: nearly all actives have a fitted effect of over 60% in size. Also: potency is read from the fitted curve at half-maximal effect.
Assay [11] can be described thus: qHTS assay to identify small molecule antagonists of the thyroid receptor (TR) signaling pathway - cell viability counter screen (AID 743064). Also: nearly all actives have a fitted effect of over 50% in size. Also: potency is read from the fitted curve at half-maximal effect. In outline: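 In-well cytotoxicity read by CellTiter-Fluor (30 min, 37 C) following 23.5 h exposure of GH3 cells bearing a TRE-luciferase sensor. Compounds were added alongside 1 nM (final) T3 to drive TR transactivation.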

The nature of assay [12]: qHTS assay to identify small molecule antagonists of the thyroid receptor (TR) signaling pathway (AID 743065). Also: nearly all actives have a fitted effect of over 55% in size. Also: potency is read from the fitted curve at half-maximal effect. In outline: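 Antagonism measured as loss of luciferase signal in GH3 cells stably carrying a TRE-luciferase reporter, co-treated with compound and T3 (1 nM final) for 23.5 h at 37 C. Viability was read in the same well by CellTiter-Fluor.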
The target of assay [13] is Estrogen receptor (Homo sapiens) (UniProt P03372). Briefly: qHTS assay to identify small molecule agonists of the estrogen receptor alpha (ER-alpha) signaling pathway (AID 743075; calls by dose curve;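 also: HEK293 GripTite cells with ER-alpha and UAS-driven beta-lactamase reporter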).
Sequence of Estrogen receptor (Homo sapiens) (P03372 whole entry, looked up): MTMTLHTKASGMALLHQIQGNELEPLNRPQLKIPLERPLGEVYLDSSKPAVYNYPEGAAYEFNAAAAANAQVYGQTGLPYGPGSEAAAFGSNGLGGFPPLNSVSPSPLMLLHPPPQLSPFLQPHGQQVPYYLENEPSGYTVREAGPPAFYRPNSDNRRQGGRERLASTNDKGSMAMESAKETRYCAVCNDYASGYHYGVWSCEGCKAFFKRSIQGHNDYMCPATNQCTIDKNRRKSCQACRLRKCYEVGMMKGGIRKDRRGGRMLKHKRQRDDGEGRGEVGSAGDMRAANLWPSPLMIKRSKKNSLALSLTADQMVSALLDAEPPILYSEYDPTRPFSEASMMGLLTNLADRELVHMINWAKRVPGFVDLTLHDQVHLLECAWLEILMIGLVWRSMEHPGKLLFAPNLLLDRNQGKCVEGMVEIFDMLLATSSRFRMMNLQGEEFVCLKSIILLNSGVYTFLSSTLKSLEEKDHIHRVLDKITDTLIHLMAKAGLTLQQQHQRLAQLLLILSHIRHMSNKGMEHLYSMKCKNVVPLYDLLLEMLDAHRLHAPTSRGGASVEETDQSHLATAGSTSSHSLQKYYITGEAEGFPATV
Assay [14] has the same target. Description: qHTS assay to identify small molecule agonists of the estrogen receptor alpha (ER-alpha) signaling pathway using the BG1 cell line (AID 743079). Also: nearly all actives have a fitted effect of over 20% in size. Also: potency is read from the fitted curve at half-maximal effect.
Assay [15] concerns the target Peroxisome proliferator-activated receptor gamma (Homo sapiens) (UniProt P37231). Briefly: qHTS assay to identify small molecule agonists of the peroxisome proliferator-activated receptor gamma (PPARg) signaling pathway (AID 743094; active = well fitted activation curve with a large enough effect in the signal ratio in the repeat runs, not every such curve was filed as active; the % refers to the signal ratio). In a few lines:
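Beta-lactamase FRET fluorescence was the read-out after a 1 h room-temperature substrate step, following 17 h compound treatment at 37C of HEK293H cells expressing a UAS-driven bla reporter responsive to PPARg.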

Assay [16] deals with Nuclear receptor subfamily 1 group I member 2 (Homo sapiens) (UniProt O75469). Briefly: CYP3A4 induction through human pregnane X receptor (PXR) by small molecules, qHTS assay (AID 1346984). Also: nearly all actives have a fitted effect of over 40% in size. In outline:
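Luminescence readout: luciferase signal after One-Glo (30 min, room temperature), following 3 h at 37C with 3uM final Luciferin-IPA P450 substrate. Cells were DPX-2 (HepG2, PXR/CYP3A4-luc co-transfected) dosed for 24 h.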

Assay [17] has the same target. Briefly: Human pregnane X receptor (PXR) activation by small molecules, qHTS assay (AID 1346985). Also: nearly all actives have a fitted effect of over 40% in size. In a few lines:
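DPX-2 cells (HepG2 co-transfected with a PXR response element and a CYP3A4-promoter luciferase construct) were seeded at 2,000 per well, rested 5 hr at 37C, then exposed to DMSO-dissolved compounds for 24 hr. Activation was read as luciferase luminescence.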

Assay [18] is described as follows: qHTS assay for small molecules that induce genotoxicity in human embryonic kidney cells expressing luciferase-tagged ATAD5 (AID 651632). Also: nearly all actives have a fitted effect of over 15% in size. In a few lines:
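ATAD5-luc HEK293T, 2,000 cells/well; cpd or DMSO pin-transferred; 16 hr, 37C/5% CO2; Amplite 30 min RT; luminescence.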

The nature of assay [19]: qHTS assay to test for compound auto fluorescence at 590 nm (red) in HepG2 cells (AID 720674). In outline:
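Red autofluorescence (Ex/Em 540/590 nm, Rose Bengal sodium equivalents) was measured in HepG2 cells, 2,000 per well in MEM plus 10% FBS, plated overnight at 37 C. Readings were taken 1 hr after adding 23 nL compound or DMSO, at 37 C and 5% CO2.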

A short description of assay [20]: qHTS assay to identify small molecule antagonists of the androgen receptor (AR) signaling pathway - cell viability counter screen (AID 743033; also: nearly all actives have a fitted effect of over 45% in size).

Sequence of Glucocorticoid receptor (Homo sapiens) (P04150 whole entry, looked up): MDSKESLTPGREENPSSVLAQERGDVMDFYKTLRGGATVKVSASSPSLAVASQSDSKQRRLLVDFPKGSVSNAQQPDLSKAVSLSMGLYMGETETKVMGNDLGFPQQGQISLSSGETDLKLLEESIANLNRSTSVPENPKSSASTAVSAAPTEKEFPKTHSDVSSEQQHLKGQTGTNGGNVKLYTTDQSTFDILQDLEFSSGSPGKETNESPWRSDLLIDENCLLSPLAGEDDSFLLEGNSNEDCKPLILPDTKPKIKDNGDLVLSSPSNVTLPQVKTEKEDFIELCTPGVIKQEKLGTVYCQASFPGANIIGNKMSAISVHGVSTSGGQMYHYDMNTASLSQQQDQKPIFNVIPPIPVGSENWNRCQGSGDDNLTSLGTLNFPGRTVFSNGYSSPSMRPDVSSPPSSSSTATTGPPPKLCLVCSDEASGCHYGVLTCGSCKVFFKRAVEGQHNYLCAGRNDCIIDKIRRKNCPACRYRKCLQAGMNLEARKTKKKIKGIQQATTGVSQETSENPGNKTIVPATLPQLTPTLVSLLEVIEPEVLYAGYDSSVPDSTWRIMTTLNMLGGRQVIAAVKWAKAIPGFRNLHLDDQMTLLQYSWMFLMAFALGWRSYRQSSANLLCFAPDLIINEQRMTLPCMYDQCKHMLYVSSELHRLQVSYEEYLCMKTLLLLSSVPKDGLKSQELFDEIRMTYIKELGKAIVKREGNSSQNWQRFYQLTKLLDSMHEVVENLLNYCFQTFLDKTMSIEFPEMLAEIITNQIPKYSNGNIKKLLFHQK
Sequence of Peroxisome proliferator-activated receptor gamma (Homo sapiens) (P37231 whole entry, looked up): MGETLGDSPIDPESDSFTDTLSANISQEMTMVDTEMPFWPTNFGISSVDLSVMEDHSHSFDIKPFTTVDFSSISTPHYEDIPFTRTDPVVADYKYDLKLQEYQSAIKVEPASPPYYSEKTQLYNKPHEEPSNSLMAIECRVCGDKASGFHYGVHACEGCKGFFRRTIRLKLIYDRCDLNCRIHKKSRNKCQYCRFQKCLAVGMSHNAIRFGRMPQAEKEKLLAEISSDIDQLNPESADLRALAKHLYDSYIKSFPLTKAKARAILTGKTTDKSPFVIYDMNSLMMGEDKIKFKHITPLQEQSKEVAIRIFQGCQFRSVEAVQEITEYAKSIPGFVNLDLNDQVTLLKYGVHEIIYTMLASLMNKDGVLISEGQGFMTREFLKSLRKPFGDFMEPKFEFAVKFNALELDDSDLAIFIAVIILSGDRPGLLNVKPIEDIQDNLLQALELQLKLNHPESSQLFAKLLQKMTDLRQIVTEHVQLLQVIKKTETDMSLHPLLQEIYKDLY

Turning to `CC(N)Cc1ccc(O)cc1` (centres undefined), the Potency result in assay [1], in assay [2], in assay [4], in [5], in [6] and in [7] was “inactive” in each case. The Potency entry in assay [8], in [9], in [10], in assay [11], in assay [12] and in assay [13] was “inactive” throughout. The Potency result in assay [14], in assay [15], in assay [16] and in assay [17] was “inactive” each time. In assay [3], the compound was classed as inactive.

Regarding `CN[C@H]1C[C@@H](N)[C@H](O)[C@@H](O[C@@H]2O[C@H](CO)[C@H](O)[C@@H]3OC4(O[C@H]23)O[C@H](C(N)CO)[C@H](O)[C@H](O)[C@H]4O)[C@@H]1O` (some centres undefined), the Potency entry in assay [18], in assay [1], in assay [2], in assay [4], in [7] and in assay [8] was “inactive” each time. Further, the Potency result in assay [9], in assay [10], in assay [11], in assay [13], in assay [14] and in assay [15] was “inactive” in each case. Moreover, the Potency result in [16] and in assay [17] was “inactive” each time. Also, the result in [19] was inactive. The Potency in [12] is 11.9 µM (active).

As for `CCC(C)(S(=O)(=O)CC)S(=O)(=O)CC`, the Potency result in assay [18], in assay [4], in assay [7], in assay [9], in assay [10] and in [11] was “inactive” each time. In addition, the Potency entry in assay [12], in assay [13], in assay [14], in [15], in assay [16] and in assay [17] was “inactive” each time. Also, the outcome in assay [19] was inactive.

On to `Cc1ccccc1-n1c(C)nc2ccccc2c1=O`, for which the Potency entry in [18], in assay [1], in assay [2], in assay [4], in assay [5] and in assay [6] was “inactive” in each case. In addition, the Potency entry in assay [7], in [20], in assay [12], in [13], in assay [15] and in assay [16] was “inactive” in each case. The Potency result in [17] is “inactive”. For the same compound, the Potency in assay [8] is 42.8 µM (active); in assay [9], 53.9 µM (active); in assay [10], 60.4 µM (active); in assay [11], “inactive and 24.1 µM (active)”; in [14], “inactive and 53.9 µM (active)”.

On to `CC(C)(O)[C@@H]1[C@H]2OC(=O)[C@@H]1[C@]1(O)C[C@H]3O[C@]34C(=O)O[C@H]2[C@]14C`, for which the Potency result in assay [18], in [1], in [2], in assay [4], in assay [5] and in assay [6] was “inactive” in each case. The Potency result in [7], in assay [9], in assay [10], in assay [20], in [11] and in assay [12] was “inactive” in each case. In addition, the Potency entry in assay [16] and in [17] was “inactive” throughout. The result in assay [19] and in assay [3] was inactive.

`NCC(O)c1cccc(O)c1` (centres undefined): the Potency result in [1], in [2], in assay [4], in [5], in assay [6] and in assay [7] was “inactive” throughout. Besides, the Potency entry in [8], in assay [9], in assay [10], in assay [20], in [11] and in [12] was “inactive” in each case. For the same compound, the Potency result in assay [13], in assay [14], in [15], in assay [16] and in assay [17] was “inactive” each time. In addition, the result in assay [19] was inactive.

Turning to `c1ccccc1`, the Potency result in assay [18], in assay [2], in [4], in [5], in assay [6] and in [8] was “inactive” each time. Further, the Potency result in [9], in assay [10], in assay [20], in assay [11], in [12] and in assay [13] was “inactive” in each case. In addition, the Potency result in assay [14] and in assay [15] was “inactive” each time. In addition, the compound was called inactive in assay [19] and in assay [3].

The record behind these values is PubChem BioAssay (Tox21).
